Test results as given in PubChem BioAssay (NCI).
The panel holds about 83,000 compounds, 20% with a hit somewhere; the sample as a whole holds those more often.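 How to read the values: 0–100, growth inhibition (40 = 60% inhibited); 0, no net growth; -100 to 0, cell death (-40 = 40% of starting cells died; -100 = all dead).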 A number with no mark means an inactive call. Calls of active or inactive are those of the source. The calls were made as follows: active = growth percent below 10; inactive = the rest.

What was measured:
Experiment in all cases: NCI-60 one-dose screen, 48 h (100 = growth as untreated, 0 = no growth, -100 = all killed)
Conditions in all cases: 10 µM
[1] = test system: T-47D breast
[2] = test system: BT-549 breast
[3] = test system: MDA-MB-435 melanoma
[4] = test system: SW-620 colon
[5] = test system: MCF7 breast
[6] = test system: HCT-116 colon
[7] = test system: HCC-2998 colon
[8] = test system: KM12 colon

Row | SMILES | growth [1] | growth [2] | growth [3] | growth [4] | growth [5] | growth [6] | growth [7] | growth [8]
1 | COc1cc(-c2cc(/C=C/C(C)=O)[nH]n2)cc(OC)c1OC | 32.2% | 71.7% | 61.8% | 74.3% | 41% | 39% | 103% | 72%
2 | COc1ccc(-c2n/c(=C\c3c(O)[nH]c4ccccc34)cc3c2=Nc2ccccc2-3)cc1 | 84.8% | 78.4% | 4.87% (active) | -6.59% (active) | -22% (active) | -87.3% (active) | 17.8% | 5.41% (active)
3 | O=C(Nc1ccc(CN2CCOCC2)cc1)c1ccc(-c2cc(Cl)ccc2Cl)o1 | 34.7% | 102% | -10.5% (active) | -2.26% (active) | -34.1% (active) | 22.3% | -83.5% (active) | 8.82% (active)
4 | O=C(O)CCCCSCCCCC(=O)O | 86.7% | 110% | 107% | 111% | 97.5% | 108% | 106% | 110%
5 | Fc1cc(-c2ncc(-c3cc(F)c(F)c(F)c3)c(NC3CCCCCC3)n2)cc(F)c1F | 102% | 103% | 96.8% | 96.9% | 90.8% | 101% | 127% | 101%
6 | COc1cc2ccnc(C=O)c2cc1OC | 60.7% | 56.3% | 31.1% | 30.2% | 23.8% | 9.15% (active) | 104% | 92.1%
7 | COc1cc(CSc2nc3ccc(Cl)cc3c(=O)n2-c2ccccc2)cc(OC)c1OC | 71% | 92.8% | 24.4% | 79.7% | 76.9% | 61.8% | 80% | 49.8%
8 | O/N=C1\CCC2CCCCC2C1 (centres undefined) | 94% | 105% | 104% | 109% | 93% | 103% | 106% | 106%
9 | O=C(O)CNS(=O)(=O)c1ccc(OCCOc2ccc(S(=O)(=O)NCC(=O)O)cc2)cc1 | 93.5% | 105% | 113% | 103% | 98.6% | 103% | 98.1% | 99.5%
10 | Cc1ccc(/C=C2\CN(Cc3cn(CCNc4ccnc5cc(Cl)ccc45)nn3)C/C(=C\c3ccc(C)cc3)C2=O)cc1 | -12.3% (active) | -71% (active) | -67.3% (active) | -63.6% (active) | -38.3% (active) | -53.5% (active) | -91% (active) | -93.8% (active)
11 | NC(N)=NS(=O)(=O)c1ccc(Nc2ccc3nnc(-c4ccncc4)n3n2)cc1 | 96.4% | 112% | 110% | 97.6% | 91.3% | 100% | 99.1% | 100%
12 | COc1cc(Nc2ccnc(N3CCN(c4ccnc5cc(Cl)ccc45)CC3)n2)cc(OC)c1 | -16.6% (active) | -4.01% (active) | 1.35% (active) | 11% | 0.585% (active) | 5.15% (active) | 9.25% (active) | 8.26% (active)
13 | COc1ccc(C2C=C(c3ccc(OC)c(OC)c3)N=C3SC=CN32)c(Br)c1 (centres undefined) | 54.7% | 62.5% | 5.29% (active) | 13.4% | 12.7% | -78.2% (active) | 95% | 31.5%
14 | Nc1cc2c(cc1Cl)-c1ccc(Cl)cc1C2=O | 59.6% | 100% | 103% | 95.8% | 42.1% | 76.4% | 101% | 96.4%
15 | Cc1nc2ccc(-n3c(-c4ccc(Cl)cc4)nc4ccccc4c3=O)cc2n1Cc1ccccc1 | 78.8% | 83.3% | 97.2% | 93.7% | 85% | 93% | 107% | 97.8%
16 | N#Cc1ncc(-c2cc(F)ccc2F)c(NC2CCCCCC2)n1 | 69.5% | 76.2% | 93.6% | 96.1% | 82.3% | 85.6% | 82.3% | 36.4%
17 | CC(CNC(Cc1ccccc1)c1ccccc1)NC(Cc1ccccc1)c1ccccc1 (centres undefined) | 14.6% | 60.9% | 63.4% | 26.4% | 8.12% (active) | 13.2% | 20.1% | 22.2%

Row | SMILES | growth [1] | growth [2] | growth [3] | growth [4] | growth [5] | growth [6] | growth [7] | growth [8]
18 | CCOC(=O)c1sc(Nc2ncccn2)nc1-c1ccccn1 | 41.8% | 89.2% | 103% | 95.6% | 7.18% (active) | 74.2% | 80.7% | 83%
19 | CC(=O)n1nc(C(=O)OC(C)(C)C)c2cc(F)c(F)cc21 | 104% | 119% | 95.9% | 94.1% | 99.2% | 95% | 102% | 90%
20 | NC1CCC(Nc2nc(NCc3ccc(-c4ccccc4O)nc3)c3ncn(C4CCCC4)c3n2)CC1 (centres undefined) | -34.2% (active) | -28% (active) | -81.5% (active) | 0.393% (active) | -62.4% (active) | -55.8% (active) | -73.3% (active) | -16.2% (active)
21 | COc1ccc(-c2nsc3c2NC(=O)CC3c2ccc(Cl)cc2)cc1 (centres undefined) | 69.1% | 73.5% | 81% | 103% | 88.4% | 85.8% | 93.2% | 82.7%
22 | CCOC(=O)c1ccc(N(C=O)CCC(=O)CCl)cc1 | -4.12% (active) | -63.2% (active) | -23.9% (active) | 7.93% (active) | -8.44% (active) | 1.64% (active) | 14.2% | 4.98% (active)
23 | Nc1ccccc1NC(=O)CCCCCCC(=O)Nc1ccc2c(c1)/C(=C/c1ccc[nH]1)C(=O)N2 | 37.9% | 22% | 37.8% | 47.4% | 15.9% | 17% | 70.2% | 13.7%
24 | CCCCOCCOCCOCc1cc2c(cc1Br)OCO2 | 88% | 110% | 108% | 100% | 90.2% | 94.9% | 108% | 97.7%
25 | CCCCCCCCCCCC(=O)NCCCN(C)C | 84.8% | 70.5% | 94.5% | 102% | 65.7% | 67.6% | 78.5% | 104%
26 | N#Cc1cnc2ccc(NCc3cnc[nH]3)cc2c1Nc1ccc(F)c(Cl)c1 | 57.2% | 74.2% | 92.4% | 71.7% | 91.9% | 56.1% | 91.4% | 84.2%
27 | CCOC(=O)Cn1nnc(-c2ccc(OCc3ccccc3F)cc2)n1 | 72.6% | 96.9% | -2.38% (active) | 83.3% | 75.8% | 80.1% | 100% | 75.6%
28 | Brc1ccc(-c2cn3ccnc3c(-c3ccc(Br)cc3)n2)cc1 | 37.2% | 17.6% | 3.08% (active) | 25.4% | 22% | 30% | 60.2% | 34.6%
29 | Cc1cc(C(C)(C)CC(C)(C)C)ccc1OCCOCC[N+](C)(C)Cc1ccccc1 | 7.06% (active) | -99% (active) | -87% (active) | -80.6% (active) | -90.7% (active) | -97.4% (active) | -60.6% (active) | -92.5% (active)
30 | C[C@H](NC(=O)[C@@H]1CSSC[C@@H](NC(=O)Cc2nc3ccccc3cc2O)C(=O)NCC(=O)N1C)c1ccccc1 | 77.1% | 83.8% | 70.7% | 94% | 51.7% | 44.7% | 94.9% | 56%
31 | COc1ccc(C(=O)c2sc3nc(-c4cccs4)ccc3c2N)cc1OC | 25.3% | 48.9% | 5.62% (active) | 45.4% | 24.7% | 43.3% | 82% | 38.1%
32 | COc1cc(-c2c(C#N)c(N)n3c(nc4ccccc43)c2C#N)cc(Br)c1OC | 65.8% | 65.1% | 62.8% | 41.4% | 24.6% | 18.8% | 89.5% | 21.1%
33 | Nc1ncc(-c2ccc(C(F)(F)F)cc2)c(NC2CCCCCC2)n1 | 20.5% | 48.3% | 37.1% | 37.4% | 25% | 26.3% | 35.1% | 31.6%
